# Test results: the supplement of paper PMC10037445
# Where “and” joins values, the source holds several entries; their conditions need not be identical. Identical values can stand only once. ± gives the standard deviation of the averaged measurements. Whole data set: some 2,900 compounds, median “IRF Lucia reporter activity, fold change vs agonist alone” near 0.9, cut for the highest 2% near 2.8. This is one part of a sample in which the highest values are shown more often than they occur.
# Assays:
# [1] = system: RAW-Dual; test: IRF Lucia reporter activity, fold change vs agonist alone; cytotoxicity flag (confluency mask): not cytotoxic; higher = enhanced IRF activity
# Outline: (§1)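 After 50 nL of library stock was delivered by pin tool to RAW-Dual macrophages (50,000 cells/well, DMEM, 384-well plates), a PRR agonist was added 1 h later and the plates were kept at 37 °C, 5% CO2. Twenty hours later, IRF was read from supernatant by QuantiLuc luminescence and NF-κB by QuantiBlue absorbance at 620 nm. Reporter activity is stated as fold change over agonist-alone wells. Wells with IncuCyte confluency under 70% of agonist controls in both mask sets were counted as cytotoxic.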
# [2] = system: RAW-Dual; test: IRF Lucia reporter activity, fold change vs agonist alone; higher = enhanced IRF activity; details: agonist: MPLA (TLR4) […]
# Outline: as §1
# [3] = system: RAW-Dual; test: IRF Lucia reporter activity, fold change vs agonist alone; cytotoxicity flag (confluency mask): cytotoxic (confluency <70% of control); higher = enhanced IRF activity
# Outline: as §1
# [4] = agonist: 3'3'-cGAMP (STING) 10 ug/mL
# [5] = library stock concentration (final ~1000-fold dilution): 10 mM, cytotoxicity flag (confluency mask): not cytotoxic
# [6] = library stock concentration (final ~1000-fold dilution): 10 mM, cytotoxicity flag (confluency mask): cytotoxic (confluency <70% of control)
structure (smiles),measurement,setting,value
Cc1cnc(Nc2ccc(F)cc2Cl)nc1-c1c[nH]c(C(=O)NC(CO)c2cccc(Cl)c2)c1 (stereo not given) (library stock concentration (final ~1000-fold dilution): 10 mM),IRF Lucia reporter activity,[1]; [4],0.474
same,IRF Lucia reporter activity,[1]; agonist: LPS (TLR4) 0.1 ug/mL,1.16
CN1CCc2c(c3ccccc3n2Cc2ccc(C(=O)NO)cc2)C1.Cl,IRF Lucia reporter activity,[2]; [5],5.65
CN1CCc2c(c3ccccc3n2Cc2ccccc2)C1.CN1CCc2c(c3ccccc3n2Cc2ccccc2)C1.O=S(=O)(O)c1cccc2c(S(=O)(=O)O)cccc12 (library stock concentration (final ~1000-fold dilution): 2 mM),IRF Lucia reporter activity,[1]; [4],1.04
same,IRF Lucia reporter activity,[1]; agonist: LPS (TLR4) 0.1 ug/mL,1
CN1CCc2c(c3ccccc3n2Cc2ccccc2)C1.CN1CCc2c(c3ccccc3n2Cc2ccccc2)C1.O=S(=O)(O)c1cccc2c(S(=O)(=O)O)cccc12,IRF Lucia reporter activity,"[2]; library stock concentration (final ~1000-fold dilution): 2 mM, cytotoxicity flag (confluency mask): not cytotoxic",1.25
CN1CCc2c(c3ccccc3n2Cc2ccc(C(=O)NO)cc2)C1.Cl (library stock concentration (final ~1000-fold dilution): 10 mM),IRF Lucia reporter activity,[1]; [4],1.18
same,IRF Lucia reporter activity,[1]; agonist: LPS (TLR4) 0.1 ug/mL,4.79
CN1CCc2c(c3ccccc3n2Cc2ccc(C(=O)NO)cc2)C1 (library stock concentration (final ~1000-fold dilution): 10 mM),IRF Lucia reporter activity,[1]; [4],0.943
same,IRF Lucia reporter activity,[1]; agonist: LPS (TLR4) 0.1 ug/mL,1.19
COc1ccc(CC(=O)Nc2nc3c(s2)CCc2ccccc2-3)cc1OC (library stock concentration (final ~1000-fold dilution): 10 mM),IRF Lucia reporter activity,[1]; [4],0.989
same,IRF Lucia reporter activity,[1]; agonist: LPS (TLR4) 0.1 ug/mL,0.961
COc1cccc(C=NCCN=Cc2cccc(OC)c2[O-])c1[O-].[Cl-].[Mn+2] (library stock concentration (final ~1000-fold dilution): 10 mM),IRF Lucia reporter activity,[1]; [4],1.06
same,IRF Lucia reporter activity,[1]; agonist: LPS (TLR4) 0.1 ug/mL,0.762
COc1cccc(C=NCCN=Cc2cccc(OC)c2[O-])c1[O-].[Cl-].[Mn+2],IRF Lucia reporter activity,[2]; [5],0.946
CCOc1cc(N2CCC(O)CC2)ccc1Nc1ncc2c(n1)N(C)c1ccccc1C(=O)N2C (library stock concentration (final ~1000-fold dilution): 10 mM),IRF Lucia reporter activity,[1]; [4],0.518
same,IRF Lucia reporter activity,[1]; agonist: LPS (TLR4) 0.1 ug/mL,0.253
CCOc1cc(N2CCC(O)CC2)ccc1Nc1ncc2c(n1)N(C)c1ccccc1C(=O)N2C,IRF Lucia reporter activity,[2]; [5],0.32
Cc1nc(Nc2cnn(C3CCNCC3)c2)nc2c1N(C)C(=O)c1cc3ccccc3cc1N2C (library stock concentration (final ~1000-fold dilution): 10 mM),IRF Lucia reporter activity,[3]; [4],1.96
same,IRF Lucia reporter activity,[3]; agonist: LPS (TLR4) 0.1 ug/mL,3.05
CN1c2ccccc2C(=O)Nc2cnc(Nc3ccc(N4CCC(O)CC4)cc3)nc21 (library stock concentration (final ~1000-fold dilution): 10 mM),IRF Lucia reporter activity,[1]; [4],0.137
same,IRF Lucia reporter activity,[1]; agonist: LPS (TLR4) 0.1 ug/mL,0.438
Cc1nc(Nc2cnn(C3CCNCC3)c2)nc2c1N(C)C(=O)c1cc3ccccc3cc1N2C,IRF Lucia reporter activity,[2]; [6],3.71
COc1cc(C(=O)O)ccc1NC(=O)C1NC(CC(C)(C)C)C(C#N)(c2ccc(Cl)cc2F)C1c1cccc(Cl)c1F (stereo not given) (library stock concentration (final ~1000-fold dilution): 10 mM),IRF Lucia reporter activity,[1]; [4],0.62
same,IRF Lucia reporter activity,[1]; agonist: LPS (TLR4) 0.1 ug/mL,0.186
CC(C)(C)CC1NC(C(=O)NC2CCC(O)CC2)C(c2cccc(Cl)c2F)C12C(=O)Nc1cc(Cl)ccc12 (stereo not given) (library stock concentration (final ~1000-fold dilution): 10 mM),IRF Lucia reporter activity,[3]; [4],0.342
same,IRF Lucia reporter activity,[3]; agonist: LPS (TLR4) 0.1 ug/mL,3.33
COc1cc(C(=O)O)ccc1NC(=O)C1NC(CC(C)(C)C)C(C#N)(c2ccc(Cl)cc2F)C1c1cccc(Cl)c1F (stereo not given),IRF Lucia reporter activity,[2]; [5],0.67
O=c1cc(-c2ccccc2)oc2cc(OC3OC(CO)C(O)C(O)C3O)c(O)c(O)c12 (stereo not given) (library stock concentration (final ~1000-fold dilution): 10 mM),IRF Lucia reporter activity,[1]; [4],0.862
same,IRF Lucia reporter activity,[1]; agonist: LPS (TLR4) 0.1 ug/mL,0.849
CC(Nc1ncnc(N)c1C#N)c1cc2cccc(-c3ccc(=O)n(C)c3)c2c(=O)n1C(C)C (stereo not given) (library stock concentration (final ~1000-fold dilution): 10 mM),IRF Lucia reporter activity,[1]; [4],1.14
same,IRF Lucia reporter activity,[1]; agonist: LPS (TLR4) 0.1 ug/mL,8.45
CC(NC(=O)c1c(N)nn2cccnc12)c1cc2cccc(C#Cc3cnn(C)c3)c2c(=O)n1-c1ccccc1 (stereo not given) (library stock concentration (final ~1000-fold dilution): 10 mM),IRF Lucia reporter activity,[1]; [4],0.813
same,IRF Lucia reporter activity,[1]; agonist: LPS (TLR4) 0.1 ug/mL,1.14
CC(Nc1ncnc2[nH]cnc12)c1cc2cccc(Cl)c2c(=O)n1-c1ccccc1 (stereo not given),IRF Lucia reporter activity,[2]; [5],1.42
CC(Nc1ncnc2[nH]cnc12)c1cc2cccc(Cl)c2c(=O)n1-c1ccccc1 (stereo not given) (library stock concentration (final ~1000-fold dilution): 10 mM),IRF Lucia reporter activity,[1]; [4],0.659
same,IRF Lucia reporter activity,[1]; agonist: LPS (TLR4) 0.1 ug/mL,0.799
CC(Nc1ncnc(N)c1C#N)c1cc2cccc(-c3ccc(=O)n(C)c3)c2c(=O)n1C(C)C (stereo not given),IRF Lucia reporter activity,[2]; [5],7.07
Cl.Fc1ccc(C2CCNCC2COc2ccc3c(c2)OCO3)cc1 (stereo not given),IRF Lucia reporter activity,[2]; [5],1.35
Cl.Fc1ccc(C2CCNCC2COc2ccc3c(c2)OCO3)cc1 (stereo not given) (library stock concentration (final ~1000-fold dilution): 10 mM),IRF Lucia reporter activity,[1]; [4],0.928
same,IRF Lucia reporter activity,[1]; agonist: LPS (TLR4) 0.1 ug/mL,1.02
OCC1=CC(O)C2C=COC(OC3OC(CO)C(O)C(O)C3O)C12 (stereo not given),IRF Lucia reporter activity,[2]; [5],1.01
OCC1=CC(O)C2C=COC(OC3OC(CO)C(O)C(O)C3O)C12 (stereo not given) (library stock concentration (final ~1000-fold dilution): 10 mM),IRF Lucia reporter activity,[1]; [4],1.05
same,IRF Lucia reporter activity,[1]; agonist: LPS (TLR4) 0.1 ug/mL,1.37
O=C(O)CCc1c[nH]c2ccccc12 (library stock concentration (final ~1000-fold dilution): 10 mM),IRF Lucia reporter activity,[1]; [4],0.921
same,IRF Lucia reporter activity,[1]; agonist: LPS (TLR4) 0.1 ug/mL,1.18
OCc1c[nH]c2ccccc12,IRF Lucia reporter activity,[2]; [5],1.07 ± 0.022
c1ccc2c(CCNc3ccc(Nc4ccncc4)cc3)c[nH]c2c1 (library stock concentration (final ~1000-fold dilution): 10 mM),IRF Lucia reporter activity,[1]; [4],0.706
same,IRF Lucia reporter activity,[1]; agonist: LPS (TLR4) 0.1 ug/mL,0.612
c1ccc2c(CCNc3ccc(Nc4ccncc4)cc3)c[nH]c2c1,IRF Lucia reporter activity,[2]; [5],2.97
OCc1c[nH]c2ccccc12 (library stock concentration (final ~1000-fold dilution): 10 mM),IRF Lucia reporter activity,[1]; [4],0.803 and 0.565
same,IRF Lucia reporter activity,[1]; agonist: LPS (TLR4) 0.1 ug/mL,0.839 and 0.758
CN1CC2c3ccccc3Oc3ccc(Cl)cc3C2C1.O=C(O)/C=C\C(=O)O (stereo not given) (library stock concentration (final ~1000-fold dilution): 10 mM),IRF Lucia reporter activity,[3]; [4],0.746
same,IRF Lucia reporter activity,[3]; agonist: LPS (TLR4) 0.1 ug/mL,0.716
CN1CC2c3ccccc3Oc3ccc(Cl)cc3C2C1.O=C(O)/C=C\C(=O)O (stereo not given),IRF Lucia reporter activity,[2]; [6],1.95
